This note sets out measurements from PubChem BioAssay (Tox21).

Molecules are shown by their SMILES. Where “and” joins values, the source holds several entries; their conditions need not be identical. Equal entries are not always repeated. Results filed as inconclusive are left out. A structure can be active in one record and inactive in another. Calls of active or inactive are those of the source. Unless noted, calls follow the shape of the full dose curve.

Assay [1] is described as follows: Nuclear factor erythroid 2-related factor 2/antioxidant responsive element (Nrf2/ARE) small molecule agonists: luciferase reporter gene qHTS assay in human keratinocytes (AID 1919969). Also: nearly all actives have a fitted effect of over 35% in size.
The target in assay [2] is Gonadotropin-releasing hormone receptor (Homo sapiens) (UniProt P30968). Nature of the assay: Human gonadotropin-releasing hormone receptor (GnRHR) small molecule agonists, calcium flux assay in GnRHR-HEK293 cells (AID 1920063). Also: nearly all actives have a fitted effect of over 35% in size. Also: potency is read from the fitted curve at half-maximal effect. In short, it runs like this: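 We seeded human GnRHR-expressing HEK293 cells for 18 hours, loaded them with calcium dye for an hour at 37 C, added test compounds, and recorded fluorescence intensity kinetically for three minutes.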
A general note: A change in cytosolic calcium serves as a functional read-out for many receptors and channels.

Assay [3] is described as follows: G protein-coupled receptor (GPCR) small molecule agonists, calcium flux assay: HEK293 wild type cell line counter screen (AID 1920065). The procedure, abridged: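 Calcium-sensitive dye, loaded 1 h at 37 C into cells cultured 18 h, reports compound-evoked calcium release as fluorescence (Ex/Em 480/540), measured over 3 min. Agonist mode; 15-point titrations, triplicate.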

Assay [4] can be described thus: p53 small molecule agonists, cell-based qHTS assay with human liver microsomes (AID 1963577). In short, it runs like this: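 Compounds act here after metabolic activation: human liver microsomes and NADPH, both at 0.5 mg/mL final, were co-added to p53RE-bla cells. Incubation ran 16 h at 37 C, followed by LiveBLAzer detection.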
On the technique in general: Quantitative high-throughput screening tests each substance at several concentrations.

The nature of assay [5]: p53 small molecule agonists, cell-based qHTS assay with human liver microsomes: qHTS cell viability counter screen (AID 1963579). Also: nearly all actives have a fitted effect of over 45% in size. Also: potency is read from the fitted curve at half-maximal effect. In short, it runs like this: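 Cells carrying the p53 response-element beta-lactamase reporter are treated for 16 h at 37 C with test compounds in the presence of human liver microsomes and NADPH (both 0.5 mg/mL final); ATP-based CellTiter-Glo luminescence then reports viability.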

The nature of assay [6]: p53 small molecule agonists, cell-based qHTS assay with rat liver microsomes: qHTS cell viability counter screen (AID 1963580). Also: nearly all actives have a fitted effect of over 45% in size. Also: potency is read from the fitted curve at half-maximal effect. The procedure, abridged:
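Viability is assessed in parallel with the p53 reporter read: HCT-116 p53RE-bla cells receive compounds plus rat microsomes and NADPH (0.5 mg/mL final apiece), incubate 16 h at 37 C, and then CellTiter-Glo luminescence is recorded.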

Assay [7] is described as follows: p53 small molecule agonists, cell-based qHTS assay: qHTS cell viability counter screen (AID 1963581). Also: nearly all actives have a fitted effect of over 45% in size. Also: potency is read from the fitted curve at half-maximal effect. In short, it runs like this: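 Following 5 h attachment, HCT-116 p53RE-bla cells took up compound for 16 h at 37 C; the reporter was read with B/G FRET substrate (2 h RT), and viability then via CellTiter-Glo ATP luminescence.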
Assay [8] in a line: p53 small molecule agonists, cell-based qHTS assay (AID 1963582; active = well fitted activation curve with a large enough effect in the signal ratio in the repeat runs, not every such curve was filed as active; the % refers to the signal ratio). In short, it runs like this:
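In this cell-based concentration-response screen, a p53 response element drives beta-lactamase; cells received DMSO-borne compounds after 5 h culture and were incubated a further 16 h before FRET substrate development.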

Assay [9] addresses 5-hydroxytryptamine receptor 2A (Homo sapiens) (UniProt P28223). Nature of the assay: 5-hydroxytryptamine receptor 2A (HTR2A) small molecule antagonists, cell-based qHTS assay (AID 1963586). Also: nearly all actives have a fitted effect of over 45% in size. The procedure, abridged:
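Antagonist-mode intracellular calcium assay: DOI (4 nM) added after 5 min compound pre-incubation at room temperature to dye-loaded HTR2A-CHO cells. Fluorescence followed for 3 min, sampled every second.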

For assay [10] the target is unchanged. Nature of the assay: 5-hydroxytryptamine receptor 2A (HTR2A) small molecule agonists, cell-based qHTS assay (AID 1963587). Also: nearly all actives have a fitted effect of over 30% in size. Also: potency is read from the fitted curve at half-maximal effect. The procedure, abridged: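 CHO cells stably expressing human HTR2A, plated 18 h, loaded with calcium dye 1 h at 37 C. Agonist mode: compounds added and intracellular calcium fluorescence recorded kinetically for 2 min at 1 sec intervals.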

Assay [11] deals with Muscarinic acetylcholine receptor M1 (Homo sapiens) (UniProt P11229). In words: Cholinergic receptor muscarinic 1 (CHRM1) small molecule antagonists, cell-based qHTS assay (AID 1963588). Also: nearly all actives have a fitted effect of over 40% in size. Also: potency is read from the fitted curve at half-maximal effect. The procedure, abridged:
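CHRM1-CHO calcium-flux assay, antagonist mode. Cells were seeded 18 h, dye-loaded 1 h at 37 C and given compound for 5 min at RT, then acetylcholine was added at 50nM. FDSS fluorescence was read 3 min; 15 concentrations, three runs.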

Assay [12] shares this target. Nature of the assay: Cholinergic receptor muscarinic 1 (CHRM1) small molecule agonists, cell-based qHTS assay (AID 1963589). Also: nearly all actives have a fitted effect of over 35% in size. Also: potency is read from the fitted curve at half-maximal effect. In short, it runs like this: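 Measures agonist-induced intracellular calcium rise. Stable human CHRM1 CHO line, 1 h dye load at 37 C, compounds from DMSO, kinetic fluorescence read.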
Assay [13] in a line: cAMP Responsive Elements (CRE) small molecule agonists, cell-based qHTS assay (AID 1963590). The procedure, abridged: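 A CRE-responsive beta-lactamase reporter in HEK 293T cells was used. Treatment ran 3 h at 37 C; detection used LiveBLAzer B/G FRET substrate for 2 h at room temperature.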
Assay [14] can be described thus: cAMP Responsive Elements (CRE) small molecule antagonists, cell-based qHTS assay (AID 1963591; active = well fitted inhibition curve with a large enough effect in the signal ratio in the repeat runs, not every such curve was filed as active; the % refers to the signal ratio). In short, it runs like this:
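HEK293T cells carrying a CRE-driven beta-lactamase reporter receive compound and NKH477 (0.25 uM final) for 3 h. Fluorescence from LiveBLAzer B/G FRET substrate is read after 2 h at room temperature.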

The target of assay [15] is Beta-2 adrenergic receptor (Homo sapiens) (UniProt P07550). In words: Adrenergic beta2 receptor (ADRB2) small molecule antagonists, cell-based qHTS assay (AID 1963592). Also: series mostly up to about 92 µM; nearly all actives have a fitted effect of over 50% in size. The procedure, abridged:
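Cells (CHO, stable ADRB2 overexpression) incubated 18-20hr at 37C; compounds added from DMSO; agonist mix (1nM isoproterenol, 100uM IBMX, 25uM Ro-20-1724) added; 0.5hr RT; d2-cAMP and anti-cAMP-cryptate added; 1hr RT; 665/615 nm read.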

For assay [16] the target is unchanged. Nature of the assay: Adrenergic beta2 receptor (ADRB2) small molecule agonists, cell-based qHTS assay (AID 1963593).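 Also: CHO cells stably overexpressing human ADRB2.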 In short, it runs like this:
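CHO cells stably over-expressing ADRB2 were plated overnight at 37C, then dosed with compounds plus a stimulation mix containing 100uM IBMX and 25uM Ro-20-1724 for 0.5hr at room temperature. cAMP was measured by HTRF competition, 1hr.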

Assay [17] concerns the target D(2) dopamine receptor (Homo sapiens) (UniProt P14416). In words: Dopamine D2 receptor (DRD2) small molecule agonists, cell-based qHTS assay (AID 1963594). Also: nearly all actives have a fitted effect of over 35% in size. The procedure, abridged: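 HEK293 cells stably expressing human DRD2, pre-treated with PDE inhibitor Ro20-1724 (0.1 mM final) and compound 10 min at room temperature, then stimulated with NKH477 (200nM […]) for 30 min. cAMP read by HTRF (665/620 nm).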

Assay [18] has the same target. Nature of the assay: Dopamine D2 receptor (DRD2) small molecule antagonists, cell-based qHTS assay (AID 1963595; active = well fitted inhibition curve with a large enough effect in the signal ratio in the repeat runs, with a control signal flat; the % refers to the signal ratio; also: potency is read from the fitted curve at half-maximal effect). In short, it runs like this:
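DRD2-HEK293; 0.1 mM Ro20-1724; cpd 10 min RT; NKH477 200 nM + quinpirole 12 nM, 30 min RT; HTRF cAMP (cAMP-d2/anti-cAMP cryptate), 665/620 nm ratio after 1 h.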

The target of assay [19] is KiSS-1 receptor (Homo sapiens) (UniProt Q969F8). In words: Human kisspeptin (KISS1R) small molecule agonists, calcium flux assay in KISS1R-HEK293 cells (AID 1920064; active = well fitted activation curve with a large enough effect in the repeat runs). The procedure, abridged: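 Kinetic calcium assay, 1 s sampling over 3 min at Ex/Em 480/540, in HEK293 cells engineered with human KISS1R; compounds delivered in DMSO after 1 h dye loading.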
Assay [20] in a line: p53 small molecule agonists, cell-based qHTS assay with rat liver microsomes (AID 1963578). In short, it runs like this:
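Read-out is beta-lactamase reporter fluorescence (LiveBLAzer, 2 h, room temperature, dark) in p53RE-bla cells treated 16 h at 37 C with compound, rat liver microsomes and NADPH, both 0.5 mg/mL final.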

KiSS-1 receptor (Homo sapiens), sequence (Q969F8 whole entry, looked up): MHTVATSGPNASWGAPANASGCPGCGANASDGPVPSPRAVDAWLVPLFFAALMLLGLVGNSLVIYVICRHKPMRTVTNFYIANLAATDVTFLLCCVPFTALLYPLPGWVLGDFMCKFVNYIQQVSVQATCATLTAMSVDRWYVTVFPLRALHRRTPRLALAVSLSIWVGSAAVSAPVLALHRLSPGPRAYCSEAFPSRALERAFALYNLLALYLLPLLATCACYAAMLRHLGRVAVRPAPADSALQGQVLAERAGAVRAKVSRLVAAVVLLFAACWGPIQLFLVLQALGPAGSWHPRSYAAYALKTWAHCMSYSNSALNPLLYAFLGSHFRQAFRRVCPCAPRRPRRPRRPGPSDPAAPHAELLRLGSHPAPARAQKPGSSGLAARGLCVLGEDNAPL
5-hydroxytryptamine receptor 2A (Homo sapiens), sequence (P28223 whole entry, looked up): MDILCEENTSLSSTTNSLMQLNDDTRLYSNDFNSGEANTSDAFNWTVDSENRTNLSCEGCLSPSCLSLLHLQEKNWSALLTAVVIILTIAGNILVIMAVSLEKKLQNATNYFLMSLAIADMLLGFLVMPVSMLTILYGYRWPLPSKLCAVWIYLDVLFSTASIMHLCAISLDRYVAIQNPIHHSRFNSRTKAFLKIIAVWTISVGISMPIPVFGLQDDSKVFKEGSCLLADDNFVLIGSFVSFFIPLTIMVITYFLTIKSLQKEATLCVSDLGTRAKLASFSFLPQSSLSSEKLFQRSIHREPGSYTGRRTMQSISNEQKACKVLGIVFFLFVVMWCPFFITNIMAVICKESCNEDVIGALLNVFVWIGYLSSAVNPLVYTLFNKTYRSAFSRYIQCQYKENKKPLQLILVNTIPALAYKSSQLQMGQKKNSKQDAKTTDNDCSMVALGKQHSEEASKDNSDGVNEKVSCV
Beta-2 adrenergic receptor (Homo sapiens), sequence (P07550 whole entry, looked up): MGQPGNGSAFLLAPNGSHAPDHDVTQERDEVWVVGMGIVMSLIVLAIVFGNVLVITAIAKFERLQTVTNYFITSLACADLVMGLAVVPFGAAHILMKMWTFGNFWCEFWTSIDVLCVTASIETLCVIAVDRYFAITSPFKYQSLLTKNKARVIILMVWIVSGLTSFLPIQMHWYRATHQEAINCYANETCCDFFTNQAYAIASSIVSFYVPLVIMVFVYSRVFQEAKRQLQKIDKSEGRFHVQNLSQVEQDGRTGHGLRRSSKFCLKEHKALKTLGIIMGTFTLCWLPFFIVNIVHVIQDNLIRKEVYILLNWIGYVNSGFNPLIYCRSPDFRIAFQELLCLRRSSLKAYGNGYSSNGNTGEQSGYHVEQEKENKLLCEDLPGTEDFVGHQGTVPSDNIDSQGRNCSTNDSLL
D(2) dopamine receptor (Homo sapiens), sequence (P14416 whole entry, looked up): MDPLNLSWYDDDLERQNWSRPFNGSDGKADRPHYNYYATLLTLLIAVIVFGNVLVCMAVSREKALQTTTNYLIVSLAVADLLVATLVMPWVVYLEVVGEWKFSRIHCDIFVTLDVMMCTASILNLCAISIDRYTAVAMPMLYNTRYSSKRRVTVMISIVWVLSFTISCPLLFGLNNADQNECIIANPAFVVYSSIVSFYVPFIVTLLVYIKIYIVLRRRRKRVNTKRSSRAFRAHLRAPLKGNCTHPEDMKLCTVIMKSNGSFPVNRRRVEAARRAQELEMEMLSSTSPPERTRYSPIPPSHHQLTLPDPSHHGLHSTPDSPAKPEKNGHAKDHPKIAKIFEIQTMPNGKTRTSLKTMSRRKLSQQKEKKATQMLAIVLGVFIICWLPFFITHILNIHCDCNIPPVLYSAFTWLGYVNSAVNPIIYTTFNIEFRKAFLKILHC
Gonadotropin-releasing hormone receptor (Homo sapiens), sequence (P30968 whole entry, looked up): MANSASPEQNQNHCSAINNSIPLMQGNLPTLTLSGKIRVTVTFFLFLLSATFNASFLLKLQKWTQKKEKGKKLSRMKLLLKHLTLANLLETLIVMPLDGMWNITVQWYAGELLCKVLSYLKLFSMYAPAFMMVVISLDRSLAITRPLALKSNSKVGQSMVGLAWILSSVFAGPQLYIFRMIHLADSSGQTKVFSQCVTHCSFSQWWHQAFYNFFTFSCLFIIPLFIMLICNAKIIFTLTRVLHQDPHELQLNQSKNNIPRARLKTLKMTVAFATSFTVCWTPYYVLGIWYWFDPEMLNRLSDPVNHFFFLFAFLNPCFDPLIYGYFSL
Muscarinic acetylcholine receptor M1 (Homo sapiens), sequence (P11229 whole entry, looked up): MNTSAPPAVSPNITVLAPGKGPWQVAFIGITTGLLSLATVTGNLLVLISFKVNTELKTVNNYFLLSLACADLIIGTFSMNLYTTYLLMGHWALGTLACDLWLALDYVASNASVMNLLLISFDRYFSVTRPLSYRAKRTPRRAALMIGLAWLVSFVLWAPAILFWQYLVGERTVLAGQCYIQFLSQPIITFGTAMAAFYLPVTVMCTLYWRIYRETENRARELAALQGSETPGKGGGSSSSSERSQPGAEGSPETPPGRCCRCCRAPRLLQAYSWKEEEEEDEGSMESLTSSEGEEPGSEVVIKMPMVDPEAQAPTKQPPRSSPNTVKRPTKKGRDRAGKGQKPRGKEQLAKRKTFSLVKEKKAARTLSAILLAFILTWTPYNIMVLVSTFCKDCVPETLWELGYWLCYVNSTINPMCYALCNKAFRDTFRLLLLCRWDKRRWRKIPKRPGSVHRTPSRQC

Take `Nc1ccc(Cl)c(Cl)c1`: the Potency entry in [1], in assay [2], in assay [3], in assay [4], in assay [5] and in assay [6] was “inactive” throughout. Further, the Potency entry in [7], in assay [8], in [9], in assay [10], in assay [11] and in assay [12] was “inactive” in each case. In addition, the Potency result in assay [13], in assay [14], in [15], in [16], in assay [17] and in [18] was “inactive” each time.
Consider `CCC(C)Cl` (centres undefined), for which the Potency entry in [1], in assay [19], in assay [3], in assay [4], in [20] and in [5] was “inactive” each time. For the same compound, the Potency entry in assay [6], in assay [7], in assay [8], in assay [9], in assay [10] and in [11] was “inactive” in each case. Besides, the Potency entry in assay [12], in assay [14], in assay [15] and in assay [17] was “inactive” in each case.
In the case of `Cc1cc(O)ccc1Cl`, the Potency result in [2], in assay [19], in assay [3], in assay [4], in assay [5] and in [6] was “inactive” in each case. Further, the Potency entry in assay [7], in assay [8], in assay [9], in [10], in [11] and in assay [12] was “inactive” throughout. Besides, the Potency result in assay [13], in assay [14], in assay [15], in assay [16], in [17] and in assay [18] was “inactive” in each case.
On to `[Cl-].[Cl-].[Hg+2]`, for which the Potency in assay [2] is 38.7 µM (active) and 38.9 µM (active); in assay [5], 5.74 µM (active) and 10.2 µM (active); in assay [6] it was 16.2 µM (active) and 4.08 µM (active); in assay [7], 3.62 µM (active) and 9.13 µM (active); in assay [10], 54.9 µM (active); in assay [12] it was 54.9 µM (active). In assay [18], the Potency was 1.92 µM (active). In addition, the Potency result in assay [3], in assay [9] and in assay [11] was “inactive” each time.
For `CCCCCON=O`, the Potency result in [2], in assay [19], in assay [3], in assay [4], in [20] and in assay [5] was “inactive” throughout. Also, the Potency result in [6], in assay [7], in assay [8], in assay [9], in assay [10] and in [11] was “inactive” throughout. Besides, the Potency result in [12], in assay [13], in assay [14], in assay [15], in [16] and in assay [17] was “inactive” throughout. For the same compound, the Potency entry in assay [18] was “inactive”.
As to `CCCCCCCC[N+](C)(CCCCCCCC)CCCCCCCC`, the Potency result in [1], in assay [2], in [19], in assay [3], in assay [9] and in [12] was “inactive” in each case. The Potency entry in assay [15] and in assay [17] was “inactive” each time. Further, the Potency in [5] is 5.75 µM (active) and 6.47 µM (active) and 25.7 µM (active); in assay [6], 14.4 µM (active) and inactive and 40.8 µM (active); in [7], 9.11 µM (active) and 2.58 µM (active) and 20.4 µM (active); in assay [11], 5.93 µM (active) and inactive and 6.67 µM (active); in assay [18], 54.4 µM (active) and inactive and 17.2 µM (active).
